Measured values taken from PubChem BioAssay (Tox21).
Results filed as inconclusive are left out. Calls of active or inactive are those of the source. Unless noted, calls follow the shape of the dose curve; as a rule, active = well fitted curve in the direction sought with a large enough effect in the repeat runs; inconclusive = weak or mixed curves; inactive = no such curve, though single readings can be large; an effect the other way counts as inactive or inconclusive.

Columns and labels:
[1] = qHTS assay to identify small molecule antagonists of the glucocorticoid receptor (GR) signaling pathway - cell viability counter screen (AID 720693); also: nearly all actives have a fitted effect of over 55% in size
[2] = qHTS assay for identifying genotoxic compounds that show differential cytotoxicity against isogenic chicken DT40 cell lines with known DNA damage response pathways - Rad54/Ku70 mutant cell line (AID 743015); also: nearly all actives have a fitted effect of over 60% in size; also: potency is read from the fitted curve at half-maximal effect
[3] = qHTS assay to identify small molecule antagonists of the androgen receptor (AR) signaling pathway using the MDA cell line - cell viability counter screen (AID 743041; also: nearly all actives have a fitted effect of over 45% in size; also: potency is read from the fitted curve at half-maximal effect)
Procedure, shortened: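 Viability counter screen run alongside the AR antagonist reporter: cells seeded 5 h before compound, R1881 added, 16 h incubation at 37C without CO2, fluorescent CellTiter-Fluor signal quantified.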

[4] = qHTS assay to identify small molecule antagonists of the thyroid receptor (TR) signaling pathway - cell viability counter screen (AID 743064); also: nearly all actives have a fitted effect of over 50% in size; also: potency is read from the fitted curve at half-maximal effect
Procedure, shortened: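 GH3.TRE-Luc cells, 4 h pre-plating; cpd + T3 1 nM final; 37 °C 23.5 h; CellTiter-Fluor 30 min; fluorescence read.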

[5] = qHTS assay to identify small molecule antagonists of the thyroid receptor (TR) signaling pathway (AID 743065); also: nearly all actives have a fitted effect of over 55% in size; also: potency is read from the fitted curve at half-maximal effect
Procedure, shortened: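 GH3.TRE-Luc rat pituitary cells carrying two TR response elements driving luciferase were plated for 4 h, given compound plus 1 nM T3 (final), and incubated 23.5 h at 37 C. ONE-Glo luminescence measured reporter inhibition; CellTiter-Fluor fluorescence tracked cytotoxicity.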

[6] = tested on: thyroid hormone receptor (rat, GH3 cells); assay: qHTS assay to identify small molecule agonists of the thyroid receptor (TR) signaling pathway (AID 743066; calls by dose curve)
[7] = molecular target: Estrogen receptor (Homo sapiens) (UniProt P03372); assay: qHTS assay to identify small molecule antagonists of the estrogen receptor alpha (ER-alpha) signaling pathway (AID 743069; active = well fitted curve in the direction sought with a large enough effect in the signal ratio in the repeat runs, not every such curve was filed as active; the % refers to the signal ratio)
Procedure, shortened: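 Estradiol-stimulated ER-alpha-UAS-bla HEK293 cells, 18 hr compound exposure at 37C. LiveBLAzer B/G substrate, 2 hr RT, fluorescence read.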

[8] = qHTS assay to identify small molecule antagonists of the estrogen receptor alpha (ER-alpha) signaling pathway - cell viability counter screen (AID 743074; calls by dose curve;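 also: HEK293 cells carrying ER-alpha-UAS-bla reporter stimulated with 17beta-estradiol; nearly all actives have a fitted effect of over 45% in size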)
[9] = molecular target: Estrogen receptor (Homo sapiens) (UniProt P03372); assay: qHTS assay to identify small molecule agonists of the estrogen receptor alpha (ER-alpha) signaling pathway (AID 743075; calls by dose curve;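 also: HEK293 GripTite cells with ER-alpha and UAS-driven beta-lactamase reporter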)
[10] = qHTS assay to identify small molecule antagonists of the estrogen receptor alpha (ER-alpha) signaling pathway using the BG1 cell line (AID 743080; calls by dose curve;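 also: BG1 cells stimulated with 17beta-estradiol alongside compound; nearly all actives have a fitted effect of over 25% in size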)
Procedure, shortened: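 Quantitative HTS on the Tox21 10K library: BG1 cells with endogenous ER-alpha and ERE-luciferase reporter, 17beta-estradiol stimulation, 21.5 h compound exposure, luminescence endpoint with parallel fluorescence cytotoxicity counter-read.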

[11] = qHTS assay to identify small molecule antagonists of the estrogen receptor alpha (ER-alpha) signaling pathway using the BG1 cell line - cell viability counter screen (AID 743081);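 also: compound given together with 17beta-estradiol as the ER stimulus; nearly all actives have a fitted effect of over 45% in size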; also: potency is read from the fitted curve at half-maximal effect
[12] = molecular target: Aromatase (Homo sapiens) (UniProt P11511); assay: qHTS assay to identify aromatase inhibitors (AID 743083); also: nearly all actives have a fitted effect of over 55% in size; also: potency is read from the fitted curve at half-maximal effect
[13] = qHTS assay to identify small molecule antagonists of the androgen receptor (AR) signaling pathway - cell viability counter screen (AID 743033; also: nearly all actives have a fitted effect of over 45% in size; also: potency is read from the fitted curve at half-maximal effect)
[14] = molecular target: Androgen receptor (Homo sapiens) (UniProt P10275); assay: qHTS assay to identify small molecule agonists of the androgen receptor (AR) signaling pathway (AID 743036; active = well fitted activation curve with a large enough effect in the signal ratio in the repeat runs, with a control signal flat, not every such curve was filed as active; the % refers to the signal ratio; also: potency is read from the fitted curve at half-maximal effect)
Procedure, shortened: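 AR-bla HEK293 cells, 2,000/well; 4 h preincubation 37C/5% CO2; compound (DMSO) 16 h at 37C; LiveBLAzer B/G FRET substrate 2 h RT; fluorescence intensity read-out.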

[15] = molecular target: Androgen receptor (Homo sapiens) (UniProt P10275); assay: qHTS assay to identify small molecule agonists of the androgen receptor (AR) signaling pathway using the MDA cell line (AID 743040; also: nearly all actives have a fitted effect of over 20% in size; also: potency is read from the fitted curve at half-maximal effect)
Procedure, shortened: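 Luminescence from ONE-Glo, read after 30 min at room temperature, reflects MMTV-driven luciferase in MDA-kb2 cells (AR- and GR-responsive). Treatment lasted 16 h at 37C, 0% CO2.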

[16] = molecular target: Androgen receptor (Homo sapiens) (UniProt P10275); assay: qHTS assay to identify small molecule antagonists of the androgen receptor (AR) signaling pathway using the MDA cell line (AID 743042; also: nearly all actives have a fitted effect of over 55% in size; also: potency is read from the fitted curve at half-maximal effect)
Procedure, shortened: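 MDA-kb2 cells (human breast carcinoma, stably carrying an MMTV-luciferase reporter responsive to AR and GR) were plated at 3,000 cells/well and preincubated 5 hr at 37C, then given compound plus R1881 agonist for 16 h. ONE-Glo luminescence was read.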

[17] = molecular target: Estrogen receptor (Homo sapiens) (UniProt P03372); assay: qHTS assay to identify small molecule agonists of the estrogen receptor alpha (ER-alpha) signaling pathway using the BG1 cell line (AID 743079); settings: BG1Luc4E2 cells, ERE-luciferase agonist, 22 h; activation: at 70.3 µM (top of the series); also: nearly all actives have a fitted effect of over 20% in size; also: potency is read from the fitted curve at half-maximal effect
[18] = qHTS assay for identifying genotoxic compounds that show differential cytotoxicity against isogenic chicken DT40 cell lines with known DNA damage response pathways - wild type cell line (AID 743012); also: potency is read from the fitted curve at half-maximal effect; nearly all actives have a fitted effect of over 60% in size
Procedure, shortened: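 First, wild type DT40 cells were plated at 300 per well and equilibrated about 0.5 h at 37 C/5% CO2. Next, compounds in DMSO were added and exposure lasted 40 h. Finally, CellTiter-Glo was added for 30 min at room temperature and luminescence recorded.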

[19] = qHTS assay for identifying genotoxic compounds that show differential cytotoxicity against isogenic chicken DT40 cell lines with known DNA damage response pathways - Rev3 mutant cell line (AID 743014)
[20] = molecular target: Androgen receptor (Homo sapiens) (UniProt P10275); assay: qHTS assay to identify small molecule antagonists of the androgen receptor (AR) signaling pathway (AID 743035; active = well fitted inhibition curve with a large enough effect in the signal ratio in the repeat runs, not every such curve was filed as active; the % refers to the signal ratio; also: potency is read from the fitted curve at half-maximal effect)
Procedure, shortened: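 Beta-lactamase FRET read (2 h RT incubation with LiveBLAzer B/G) following 16 h of compound plus R1881 treatment of AR-UAS-bla HEK293 cells, which had been pre-incubated 4 h at 37C.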

Measured: Potency

Sequence of Estrogen receptor (Homo sapiens) (P03372 whole entry, looked up): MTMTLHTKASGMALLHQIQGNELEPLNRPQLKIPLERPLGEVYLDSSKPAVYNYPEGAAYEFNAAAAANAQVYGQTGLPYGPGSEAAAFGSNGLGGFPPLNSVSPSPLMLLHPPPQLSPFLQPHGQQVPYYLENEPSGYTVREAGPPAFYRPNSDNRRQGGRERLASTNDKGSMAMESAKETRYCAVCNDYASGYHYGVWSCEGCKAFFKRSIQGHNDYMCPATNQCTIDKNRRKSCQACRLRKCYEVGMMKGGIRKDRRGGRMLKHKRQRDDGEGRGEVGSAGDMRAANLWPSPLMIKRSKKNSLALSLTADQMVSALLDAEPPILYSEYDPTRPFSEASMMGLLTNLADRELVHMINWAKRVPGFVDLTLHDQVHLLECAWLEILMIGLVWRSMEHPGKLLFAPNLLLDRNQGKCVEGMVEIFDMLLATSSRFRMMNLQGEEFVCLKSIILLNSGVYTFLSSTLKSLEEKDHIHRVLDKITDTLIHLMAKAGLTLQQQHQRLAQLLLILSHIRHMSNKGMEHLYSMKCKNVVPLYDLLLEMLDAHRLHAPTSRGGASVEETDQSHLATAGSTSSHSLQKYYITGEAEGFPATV
Sequence of Androgen receptor (Homo sapiens) (P10275 whole entry, looked up): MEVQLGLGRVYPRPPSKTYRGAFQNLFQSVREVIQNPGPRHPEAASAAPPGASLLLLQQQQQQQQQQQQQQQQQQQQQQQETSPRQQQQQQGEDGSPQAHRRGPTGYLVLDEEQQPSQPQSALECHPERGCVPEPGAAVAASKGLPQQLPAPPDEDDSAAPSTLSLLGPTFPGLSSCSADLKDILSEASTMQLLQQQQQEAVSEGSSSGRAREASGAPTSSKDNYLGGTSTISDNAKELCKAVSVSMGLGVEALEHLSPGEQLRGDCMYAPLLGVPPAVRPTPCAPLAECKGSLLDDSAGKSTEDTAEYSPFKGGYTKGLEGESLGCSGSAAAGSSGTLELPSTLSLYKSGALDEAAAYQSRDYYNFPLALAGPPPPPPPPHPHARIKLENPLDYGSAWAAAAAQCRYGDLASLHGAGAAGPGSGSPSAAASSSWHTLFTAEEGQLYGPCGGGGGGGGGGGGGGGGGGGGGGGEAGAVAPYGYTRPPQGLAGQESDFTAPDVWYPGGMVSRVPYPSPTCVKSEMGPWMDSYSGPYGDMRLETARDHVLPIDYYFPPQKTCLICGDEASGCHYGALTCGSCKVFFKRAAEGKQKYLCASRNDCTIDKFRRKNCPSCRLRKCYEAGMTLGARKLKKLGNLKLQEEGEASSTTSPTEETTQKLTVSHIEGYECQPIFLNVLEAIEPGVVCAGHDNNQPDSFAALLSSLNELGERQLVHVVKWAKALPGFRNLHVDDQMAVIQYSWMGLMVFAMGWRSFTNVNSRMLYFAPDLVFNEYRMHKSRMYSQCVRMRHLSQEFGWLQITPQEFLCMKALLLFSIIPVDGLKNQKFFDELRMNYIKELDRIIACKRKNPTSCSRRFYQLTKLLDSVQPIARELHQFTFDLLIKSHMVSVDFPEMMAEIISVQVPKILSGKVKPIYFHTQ
Sequence of Aromatase (Homo sapiens) (P11511 whole entry, looked up): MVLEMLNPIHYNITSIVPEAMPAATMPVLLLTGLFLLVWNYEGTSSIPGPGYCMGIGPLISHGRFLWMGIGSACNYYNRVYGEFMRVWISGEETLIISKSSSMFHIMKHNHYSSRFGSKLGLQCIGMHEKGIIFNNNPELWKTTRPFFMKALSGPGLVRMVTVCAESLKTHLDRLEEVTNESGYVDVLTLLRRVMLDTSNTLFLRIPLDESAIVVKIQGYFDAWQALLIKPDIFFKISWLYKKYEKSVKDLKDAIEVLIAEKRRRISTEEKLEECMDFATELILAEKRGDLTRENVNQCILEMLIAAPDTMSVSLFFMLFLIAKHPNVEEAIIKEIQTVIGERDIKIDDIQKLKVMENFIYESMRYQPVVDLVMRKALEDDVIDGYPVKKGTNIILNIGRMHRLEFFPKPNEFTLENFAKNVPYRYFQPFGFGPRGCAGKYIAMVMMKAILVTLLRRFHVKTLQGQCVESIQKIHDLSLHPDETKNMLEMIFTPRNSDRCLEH

NC(Cc1ccccc1)C(=O)O (configuration not stated)
inactive: [1] | [2] | [3] | [4] | [5] | [6] | [7] | [8] | [9] | [10] | [11] | [12]

CC(=O)OCC(=O)[C@@]1(O)[C@H](C)C[C@H]2[C@@H]3C[C@H](F)C4=CC(=O)C=C[C@]4(C)[C@H]3[C@@H](O)C[C@@]21C
active: [14] 1.34 µM | [15] 0.0298 µM
inactive: [1] | [13] | [3] | [16] | [4] | [5] | [6] | [8] | [9] | [17] | [12]

C=C1C(=O)O[C@H]2[C@H]1CC/C(C)=C\CC[C@@]1(C)O[C@@H]21
inactive: [15] | [7] | [8] | [10] | [11]
active: [18] 2.98 µM | [19] 2.98 µM | [2] 4.22 µM | [13] 23.9 µM | [20] 23.9 µM | [16] 6.68 µM | [5] 7.5 µM | [12] 21.1 µM

C=C[C@]1(C)C[C@@H](OC(=O)CO)[C@]2(C)[C@H](C)CC[C@]3(CCC(=O)[C@H]32)[C@@H](C)[C@@H]1O
inactive: [1] | [13] | [4] | [7] | [9] | [17] | [10] | [12]

O=C(O)c1cc2ccccc2c(Cc2c(O)c(C(=O)O)cc3ccccc23)c1O
inactive: [1] | [2] | [13] | [3] | [4] | [5] | [6] | [8] | [12]

CCCCC[C@H](O)/C=C/[C@H]1[C@H](O)CC(=O)[C@@H]1CCCCCCC(=O)O
inactive: [1] | [3] | [8] | [9] | [17] | [11] | [12]

CC(C)[C@@H](C)/C=C/[C@@H](C)[C@H]1CC[C@H]2/C(=C/C=C3\C[C@@H](O)CC[C@@H]3C)CCC[C@]12C
inactive: [1] | [13] | [3] | [4] | [6] | [7] | [8] | [9] | [17] | [10] | [11] | [12]

CC(C)(CO)[C@@H](O)C(=O)NCCC(=O)NCCSSCCNC(=O)CCNC(=O)[C@H](O)C(C)(C)CO
inactive: [1] | [3] | [4] | [5] | [6] | [7] | [8] | [9] | [17] | [10] | [11] | [12]

C[C@@H]1C[C@H]2C3C[C@H](F)C4=CC(=O)C=CC4(C)[C@@]3(F)[C@@H](O)CC2(C)[C@@]1(O)C(=O)COC(=O)C(C)(C)C (some centres not stated)
active: [14] 0.0601 µM | [15] 0.0047 µM
inactive: [1] | [13] | [20] | [3] | [16] | [4] | [6] | [8] | [9] | [17] | [11] | [12]

CC(=O)N[C@@H](C=O)[C@@H](O)[C@H](O)[C@H](O)CO
inactive: [1] | [2] | [3] | [4] | [5] | [6] | [7] | [8] | [9] | [17] | [10] | [11] | [12]

NCCC[C@H](N)C(=O)O
inactive: [1] | [13] | [3] | [5] | [6] | [7] | [9] | [17] | [10] | [12]

Cc1cc(/C=C/c2ccc3cc(N(C)C)ccc3[n+]2C)c(C)n1-c1ccccc1
inactive: [1]
active: [13] 4.56 µM | [3] 2.66 µM | [4] 6.39 µM | [5] 4.03 µM | [11] 11.4 µM | [12] 7.17 µM

CC(C)c1nc(N(C)S(C)(=O)=O)nc(-c2ccc(F)cc2)c1/C=C/C(O)CC(O)CC(=O)O (configuration not stated)
inactive: [1] | [13] | [3] | [4] | [5] | [6] | [7] | [8] | [9] | [11]
active: [17] 26.6 µM

OCC(S)CS (configuration not stated)
inactive: [13] | [20] | [15] | [8] | [9] | [17] | [11] | [12]
active: [18] 16.8 µM | [19] 18.8 µM | [2] 8.41 µM
